These results are taken from PubChem BioAssay (EPA / NIEHS).

SMILES strings stand for the structures. Inconclusive results are not listed. Activity calls are given as the source filed them. How the source made its calls: active means hit-call score of the fitted dose curve at least 0.9, where 1 is the maximum; inconclusive means response in the unintended direction; inactive means score below 0.9.

Assay [1] concerns the target rat Peripheral-type Benzodiazepine Receptor (PBR), Tspo (gene 24230) (UniProt P16257). The assay is described as follows: NVS_MP_rPBR: NovaScreen (NVS) Membrane Protein Assay for rat Peripheral-type Benzodiazepine Receptor (PBR) (AID 2283335). The essentials:
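Single-concentration duplicate screening at 25 uM preceded concentration-series retesting of actives. Binding of a specific radioligand to rat kidney membrane PBR was read by filtration radiodetection after 1 h, with plate-wise positive and negative controls.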

Assay [2] has as its target Estrogen receptor (Homo sapiens) (UniProt P03372). Kind of assay: OT_ER_ERaERa_1440: Odyssey Thera (OT) 24-hour HEK293T Protein-Complementation Assay for Estrogen Receptor-alpha/-alpha Homodimer (AID 2283349).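 Further: hits raise fluorescence above DMSO for agonists and antagonists alike.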 In a few lines:
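Cells (HEK293T) carrying the fragment-tagged ERα LBD (aa 310-547) pair are treated with chemical for 24 hours. Nuclear and/or cytoplasmic fluorescence is then quantified on a laser scanning cytometer. Activity is scored as signal gain against DMSO.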

The target is the same in assay [3]. The assay is described as follows: OT_ER_ERaERa_0480: Odyssey Thera (OT) 8-hour HEK293T Protein-Complementation Assay for Estrogen Receptor-alpha/-alpha Homodimer (AID 2283351).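 Further: rise in fluorescence from reassembled reporter fragments on ERα LBD homodimer in nucleus or whole cell.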 In a few lines: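 Read-out: fluorescence intensity rise relative to DMSO, nuclear for agonists, nuclear plus cytoplasmic for antagonists. Construct is the ERα LBD (aa 310-547) homodimer fragment-complementation pair, stably expressed in HEK293T; exposure 8 h.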

The target in assay [4] is T1, Estrogen receptor (Homo sapiens) + Estrogen receptor beta (Homo sapiens) (UniProt P03372+Q92731). Kind of assay: OT_ER_ERaERb_1440: Odyssey Thera (OT) 24-hour HEK293T Protein-Complementation Assay for Estrogen Receptor-alpha/-beta Homodimer (AID 2283356).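 Further: heteromer of ER alpha and ER beta binding domains; hits raise reporter fluorescence and both agonists and antagonists give an increase.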 In a few lines: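 24 h exposure; HEK293T PCA cells with ERα/ERβ LBD fragments; signal rise in nuclear or whole-cell fluorescence over vehicle.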

The test system of a further assay is NCBI gene 100848466. The assay is described as follows: NVS_NR_bPR: NovaScreen (NVS) Nuclear Receptor Binding Assay for bovine Progextron Receptor (PR) (AID 2283343).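 On AC50: actives lower bound radioligand signal below DMSO meaning displacement of the label.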 The essentials: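 Scintillation counts of bound radioligand were read 18 hours after chemical addition to membranes extracted from bovine uterus. Displacement was scored as loss of signal relative to DMSO controls. Screening began at 25 uM in duplicate.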

Assay [5] concerns the target bovine Estrogen Receptor (ER), ESR1 (gene 407238) (UniProt P49884). Kind of assay: NVS_NR_bER: NovaScreen (NVS) Nuclear Receptor Binding Assay for bovine Estrogen Receptor (ER) (AID 2283345).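 Further: actives lower the bound radioligand count which means they displace the ER ligand.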 The essentials: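 Displacement of a radioligand from estrogen receptor in bovine uterine membrane preparations; scintillation signal taken at 18 hours, DMSO as baseline. Single-concentration duplicates (25 uM) preceded concentration-response follow-up of actives.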

Assay [6] concerns the target Estrogen receptor (Homo sapiens) (UniProt P03372). The assay is described as follows: NVS_NR_hER: NovaScreen (NVS) Nuclear Receptor Binding Assay for human Estrogen Receptor (ER) (AID 2283348). The essentials:
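MCF7-derived receptor extract, radiolabelled ligand, competitive displacement. Read: scintillation counts at 18 h. DMSO = negative control/baseline. Primary 25 uM duplicate; follow-up concentration–response.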

Assay [7] addresses human Constitutive Androstane Receptor (CAR), NR1I3 (gene 9970) (UniProt Q14994). The assay is described as follows: NVS_NR_hCAR_Antagonist: NovaScreen (NVS) Nuclear Receptor Binding Assay for human Constitutive Androstane Receptor Antagonism (CAR) (AID 2283344). The essentials: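 Single 25 uM duplicate primary screen, with concentration-series follow-up on actives. Cell-free binding format run in antagonist mode, TR-FRET signal taken 1 h post-dose; activity is signal loss relative to DMSO.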

The target in assay [8] is chimpanzee Androgen Receptor (AR), AR (gene 747460) (UniProt O97775). Kind of assay: NVS_NR_cAR: NovaScreen (NVS) Nuclear Receptor Binding Assay for chimpanzee Androgen Receptor (AR) (AID 2283346).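 Further: radioligand displacement from AR measured by scintillation counting in a cell-free assay.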 The essentials:
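Radioligand binding to chimpanzee AR expressed in Sf9/Sf21 cells, cell-free, measured 72 h after dosing by lysate-based scintillation counting. Loss of signal vs DMSO; initial duplicate screen at 25 uM, actives retested in concentration series.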

Assay [9] addresses Bile acid receptor (Homo sapiens) (UniProt Q96RI1). Kind of assay: NVS_NR_hFXR_Antagonist: NovaScreen (NVS) Nuclear Receptor Binding Assay for human Farnesoid X Receptor Antagonism (FXR) (AID 2283350). The essentials: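 Antagonist-format time-resolved FRET binding assay with extracted human receptor protein, read 1 hour after compound addition. Compounds first screened at 25 uM in duplicate, then actives tested in concentration series, with loss of signal relative to DMSO.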

Assay [10] addresses bovine Gamma-Aminobutyric Acid Type A Receptor Agonist (GABAR Agonist), GABRA1 (gene 780973) (UniProt P08219). The assay is described as follows: NVS_LGIC_bGABAR_Agonist: NovaScreen (NVS) Ligand-Gated Ion Channel Assay for bovine Gamma-Aminobutyric Acid Type A Receptor Agonist (GABAR Agonist) (AID 2283338). In a few lines:
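Radioligand binding to bovine cerebellar membranes in agonist format, read by filter-based scintillation counting after 1 h. Primary screen in duplicate at 25 uM, with actives followed in concentration series. Gain of signal versus DMSO.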

The target of assay [11] is T1, Estrogen receptor (Homo sapiens) + Estrogen receptor beta (Homo sapiens). The assay is described as follows: OT_ER_ERaERb_0480: Odyssey Thera (OT) 8-hour HEK293T Protein-Complementation Assay for Estrogen Receptor-alpha/-beta Heterodimer (AID 2283352). In a few lines:
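Human HEK293T cells were treated for 8 hours and receptor heterodimerisation was detected through reconstitution of a fluorescent reporter split between ER-alpha and ER-beta ligand-binding domains. Activity was analysed as gain of signal against DMSO.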

Assay [12] is described as follows: NVS_IC_rCaBTZCHL: NovaScreen (NVS) Ion Channel Assay for Calcium Channel, Type L, Benzothiazepine Site (CaBTZCHL) (AID 2283337). The essentials: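 Rat cortical membrane preparation, cell-free. Radioligand displaced by test chemical; 1.5 h incubation; filtration, scintillation count. DMSO = negative control/baseline. Primary: duplicate, 25 uM; secondary: concentration series.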

In assay [13] the test system is guinea pig Histamine Receptor (H2), gene 100729734. Kind of assay: NVS_GPCR_gH2: NovaScreen (NVS) G Protein-Coupled Receptor Assay for guinea pig Histamine Receptor (H2) (AID 2283342). In a few lines:
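Guinea pig striatal membrane preparation with specific radioligand; bound counts measured by filtration and scintillation 1 h post-dosing, DMSO as baseline. Chemicals passing a 25 uM duplicate screen were titrated to a 50 uM maximum.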

In assay [14] the target is Androgen Receptor/SRC-1 Co-activator, AR (gene 367) (UniProt P10275). The assay is described as follows: OT_AR_ARSRC1_0960: Odyssey Thera (OT) 16-hour HEK293T Protein-Complementation Assay for Androgen Receptor/SRC-1 Co-activator (AID 2283353).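 Further: actives raise the signal above DMSO so potency reflects increased AR and SRC-1 complex.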 The essentials:
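Readout: 488 nm nuclear-to-cytoplasmic fluorescence ratio from imaging of at least 400 cells per image, 16 h post-dose. Reporter is Venus YFP complementation between AR and SRC-1 fusions, stably expressed in HEK293T; activity scored upward relative to DMSO.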

Assay [15] shares this target. The assay is described as follows: OT_AR_ARSRC1_0480: Odyssey Thera (OT) 8-hour HEK293T Protein-Complementation Assay for Androgen Receptor/SRC-1 Co-activator (AID 2283354).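 Further: hits raise the complementation signal above DMSO so AC50 marks enhancers.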 The essentials:
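Split-Venus PCA, stable HEK293T, AR/SRC-1 fusions; 8 h exposure. Readout: 488nm N/C fluorescence ratio, ≥400 cells/image; fitted upward vs DMSO baseline.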

For assay [16], the target named is rat Mineralocorticoid Receptor (MR), Nr3c2 (gene 25672) (UniProt P22199). Kind of assay: NVS_NR_rMR: NovaScreen (NVS) Nuclear Receptor Binding Assay for rat Mineralocorticoid Receptor (MR) (AID 2283355). In a few lines: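 Radioligand displacement, scintillation readout; tissue source adrenalectomized rat brain supernatant. Read 24 h post-dose. Screened in duplicate at 25 uM, DMSO negative control, controls on every plate; actives re-run in concentration series.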

T1 sequence (P03372 whole entry, looked up, the tested form may be a part): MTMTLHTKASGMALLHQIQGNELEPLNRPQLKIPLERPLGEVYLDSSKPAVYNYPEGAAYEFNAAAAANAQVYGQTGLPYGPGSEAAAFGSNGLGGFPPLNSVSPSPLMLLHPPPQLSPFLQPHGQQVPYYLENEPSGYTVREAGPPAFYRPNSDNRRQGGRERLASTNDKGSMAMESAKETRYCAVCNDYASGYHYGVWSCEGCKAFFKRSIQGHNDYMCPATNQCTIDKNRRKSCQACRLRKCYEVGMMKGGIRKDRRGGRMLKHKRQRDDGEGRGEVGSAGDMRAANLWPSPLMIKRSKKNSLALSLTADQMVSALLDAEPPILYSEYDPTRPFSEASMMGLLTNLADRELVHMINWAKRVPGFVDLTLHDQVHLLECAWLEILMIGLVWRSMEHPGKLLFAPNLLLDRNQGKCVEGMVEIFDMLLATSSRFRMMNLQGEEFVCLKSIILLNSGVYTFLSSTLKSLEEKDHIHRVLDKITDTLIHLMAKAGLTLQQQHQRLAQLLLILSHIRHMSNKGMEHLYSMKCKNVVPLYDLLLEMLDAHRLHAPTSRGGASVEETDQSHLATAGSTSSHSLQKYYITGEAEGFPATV
T1 sequence (Q92731 whole entry, looked up, the tested form may be a part): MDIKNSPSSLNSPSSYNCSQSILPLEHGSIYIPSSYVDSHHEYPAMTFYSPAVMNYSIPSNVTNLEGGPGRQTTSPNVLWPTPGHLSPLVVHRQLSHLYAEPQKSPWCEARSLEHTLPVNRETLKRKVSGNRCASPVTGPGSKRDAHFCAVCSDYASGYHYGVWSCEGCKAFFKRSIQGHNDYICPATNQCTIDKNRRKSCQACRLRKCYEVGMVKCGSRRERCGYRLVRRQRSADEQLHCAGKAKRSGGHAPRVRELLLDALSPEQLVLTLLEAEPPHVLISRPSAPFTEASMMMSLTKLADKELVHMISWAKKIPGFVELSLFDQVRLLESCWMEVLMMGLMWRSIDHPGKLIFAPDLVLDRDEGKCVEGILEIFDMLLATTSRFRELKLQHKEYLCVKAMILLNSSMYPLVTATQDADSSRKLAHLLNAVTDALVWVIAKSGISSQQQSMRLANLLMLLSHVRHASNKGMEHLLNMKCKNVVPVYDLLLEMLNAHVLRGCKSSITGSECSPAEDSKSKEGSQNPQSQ
Chain of Estrogen receptor (Homo sapiens) (P03372 whole entry, looked up, the tested form may be a part): as the sequence (P03372 whole entry, looked up, the tested form may be a part) above
Chain of human Constitutive Androstane Receptor (CAR), NR1I3 (gene 9970) (Q14994 whole entry, looked up): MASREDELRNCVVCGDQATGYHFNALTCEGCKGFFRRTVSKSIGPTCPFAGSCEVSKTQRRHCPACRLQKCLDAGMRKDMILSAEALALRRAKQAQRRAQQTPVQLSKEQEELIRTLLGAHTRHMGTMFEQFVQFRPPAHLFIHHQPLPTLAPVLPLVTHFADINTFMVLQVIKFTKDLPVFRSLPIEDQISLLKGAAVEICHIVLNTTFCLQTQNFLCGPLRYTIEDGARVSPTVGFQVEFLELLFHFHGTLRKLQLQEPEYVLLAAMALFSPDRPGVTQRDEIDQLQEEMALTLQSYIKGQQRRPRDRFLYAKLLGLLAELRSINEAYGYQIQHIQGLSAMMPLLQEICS
Chain of bovine Estrogen Receptor (ER), ESR1 (gene 407238) (P49884 whole entry, looked up): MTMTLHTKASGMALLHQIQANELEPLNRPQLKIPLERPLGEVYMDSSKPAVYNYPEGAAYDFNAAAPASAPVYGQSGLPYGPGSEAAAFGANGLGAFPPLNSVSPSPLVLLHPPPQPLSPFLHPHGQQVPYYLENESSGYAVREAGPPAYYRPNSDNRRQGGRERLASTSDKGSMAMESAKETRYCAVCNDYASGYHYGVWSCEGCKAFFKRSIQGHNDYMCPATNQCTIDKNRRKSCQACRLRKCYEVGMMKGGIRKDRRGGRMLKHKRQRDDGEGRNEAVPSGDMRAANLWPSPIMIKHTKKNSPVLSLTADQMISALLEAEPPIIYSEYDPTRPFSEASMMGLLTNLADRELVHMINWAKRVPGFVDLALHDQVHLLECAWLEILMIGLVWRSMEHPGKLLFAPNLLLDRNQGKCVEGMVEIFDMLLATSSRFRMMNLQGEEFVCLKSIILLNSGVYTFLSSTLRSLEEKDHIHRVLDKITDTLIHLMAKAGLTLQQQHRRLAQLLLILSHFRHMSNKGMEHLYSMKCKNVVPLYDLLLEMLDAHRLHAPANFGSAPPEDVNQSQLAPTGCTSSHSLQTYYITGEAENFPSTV
Chain of rat Peripheral-type Benzodiazepine Receptor (PBR), Tspo (gene 24230) (P16257 whole entry, looked up): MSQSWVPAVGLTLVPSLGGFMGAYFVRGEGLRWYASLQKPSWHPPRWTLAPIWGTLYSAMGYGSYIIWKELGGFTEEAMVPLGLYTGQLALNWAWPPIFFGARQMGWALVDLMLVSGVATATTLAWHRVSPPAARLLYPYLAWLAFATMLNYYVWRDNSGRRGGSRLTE
Chain of Androgen Receptor/SRC-1 Co-activator, AR (gene 367) (P10275 whole entry, looked up, the tested form may be a part): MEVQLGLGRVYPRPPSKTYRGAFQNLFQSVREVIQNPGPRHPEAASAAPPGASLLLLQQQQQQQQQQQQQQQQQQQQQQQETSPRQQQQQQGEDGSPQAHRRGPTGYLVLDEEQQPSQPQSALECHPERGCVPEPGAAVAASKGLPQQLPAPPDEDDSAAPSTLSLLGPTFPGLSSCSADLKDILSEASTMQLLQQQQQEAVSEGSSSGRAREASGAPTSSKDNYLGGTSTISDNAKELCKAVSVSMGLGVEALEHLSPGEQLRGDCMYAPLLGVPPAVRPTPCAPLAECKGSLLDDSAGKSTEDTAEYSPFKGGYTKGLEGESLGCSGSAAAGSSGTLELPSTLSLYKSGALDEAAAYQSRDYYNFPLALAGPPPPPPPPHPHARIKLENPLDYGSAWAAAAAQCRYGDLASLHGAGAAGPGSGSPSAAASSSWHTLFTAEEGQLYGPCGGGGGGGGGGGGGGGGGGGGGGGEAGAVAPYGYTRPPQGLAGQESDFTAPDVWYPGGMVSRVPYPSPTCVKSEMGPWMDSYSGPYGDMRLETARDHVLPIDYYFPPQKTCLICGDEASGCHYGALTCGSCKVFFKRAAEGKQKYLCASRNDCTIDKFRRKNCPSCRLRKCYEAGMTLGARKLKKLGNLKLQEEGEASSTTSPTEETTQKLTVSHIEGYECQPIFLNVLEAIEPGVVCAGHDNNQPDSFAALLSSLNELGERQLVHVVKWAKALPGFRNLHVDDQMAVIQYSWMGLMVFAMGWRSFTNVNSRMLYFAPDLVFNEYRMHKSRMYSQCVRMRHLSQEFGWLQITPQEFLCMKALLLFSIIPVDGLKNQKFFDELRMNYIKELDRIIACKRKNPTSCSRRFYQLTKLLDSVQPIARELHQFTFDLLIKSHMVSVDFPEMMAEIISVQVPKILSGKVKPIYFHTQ
Chain of chimpanzee Androgen Receptor (AR), AR (gene 747460) (O97775 whole entry, looked up): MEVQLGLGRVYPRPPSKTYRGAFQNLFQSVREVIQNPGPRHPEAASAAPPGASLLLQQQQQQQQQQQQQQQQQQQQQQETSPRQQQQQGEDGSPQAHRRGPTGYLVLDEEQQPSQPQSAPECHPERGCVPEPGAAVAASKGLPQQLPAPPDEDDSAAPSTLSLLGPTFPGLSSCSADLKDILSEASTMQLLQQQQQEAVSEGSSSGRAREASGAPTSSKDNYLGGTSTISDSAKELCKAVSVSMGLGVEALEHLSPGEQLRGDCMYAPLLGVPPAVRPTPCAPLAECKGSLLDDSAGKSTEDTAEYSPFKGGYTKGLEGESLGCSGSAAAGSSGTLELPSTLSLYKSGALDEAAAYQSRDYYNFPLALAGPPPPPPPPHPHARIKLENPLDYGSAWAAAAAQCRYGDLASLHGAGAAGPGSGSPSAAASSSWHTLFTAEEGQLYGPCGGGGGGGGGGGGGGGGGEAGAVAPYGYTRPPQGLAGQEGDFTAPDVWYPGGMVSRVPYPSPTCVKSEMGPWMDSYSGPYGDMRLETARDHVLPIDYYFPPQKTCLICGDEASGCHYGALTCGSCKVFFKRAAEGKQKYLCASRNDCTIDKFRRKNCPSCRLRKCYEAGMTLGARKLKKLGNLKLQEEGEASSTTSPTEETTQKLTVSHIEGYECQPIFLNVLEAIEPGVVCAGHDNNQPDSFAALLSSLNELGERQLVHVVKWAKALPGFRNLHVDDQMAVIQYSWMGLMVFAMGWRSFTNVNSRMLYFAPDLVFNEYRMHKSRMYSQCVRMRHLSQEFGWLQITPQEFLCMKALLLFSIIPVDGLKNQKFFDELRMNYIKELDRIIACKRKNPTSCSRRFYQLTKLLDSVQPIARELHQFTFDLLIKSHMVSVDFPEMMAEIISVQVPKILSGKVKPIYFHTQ
Chain of Bile acid receptor (Homo sapiens) (Q96RI1 whole entry, looked up): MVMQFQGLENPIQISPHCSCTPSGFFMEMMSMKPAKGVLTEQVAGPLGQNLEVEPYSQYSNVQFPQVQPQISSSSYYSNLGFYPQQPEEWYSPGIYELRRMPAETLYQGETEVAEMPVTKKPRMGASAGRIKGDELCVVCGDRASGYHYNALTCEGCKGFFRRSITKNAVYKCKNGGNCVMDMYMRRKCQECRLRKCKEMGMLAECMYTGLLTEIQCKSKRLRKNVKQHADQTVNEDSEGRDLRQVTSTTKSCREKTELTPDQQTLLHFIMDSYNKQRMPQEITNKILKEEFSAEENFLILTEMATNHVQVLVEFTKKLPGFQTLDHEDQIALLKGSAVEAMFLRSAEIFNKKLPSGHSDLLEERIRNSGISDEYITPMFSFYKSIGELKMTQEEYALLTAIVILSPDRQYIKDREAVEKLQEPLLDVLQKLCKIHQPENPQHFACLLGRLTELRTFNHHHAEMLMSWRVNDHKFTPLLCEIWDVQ

The AC50 is the midpoint of the concentration-response curve, whichever way the signal moves. Turning to `Clc1nc(Cl)nc(Nc2ccccc2Cl)n1`, in assay [1], the AC50 is 1.3 µM (active). The molecule was called inactive in [2], in assay [3] and in assay [4].

On to `CC1(C)C(C=C(Cl)Cl)C1C(=O)OC(C#N)c1cccc(Oc2ccccc2)c1` (stereo not given), for which the AC50 in assay [1] was 5.01 µM (active). For the same molecule, the molecule was classed as inactive (in the assay on NCBI gene 100848466; in assay [5]; in [6]; in assay [2]; in [3]; in assay [4]).

Take `COP(=S)(OC)Oc1ccc([N+](=O)[O-])c(C)c1`: the molecule was called inactive in [1], in assay [7], in assay [5], in assay [2], in [9] and in [3]. Besides, the outcome in [4] was inactive. The AC50 with NCBI gene 100848466 was 14.8 µM (active); in assay [8] it was 5.29 µM (active).

Regarding `Nc1cnn(-c2ccccc2)c(=O)c1Cl`, the call in assay [10], in [6], in [2], in assay [3], in assay [11] and in assay [4] was inactive.

As for `CCCCC(C#N)(Cn1cncn1)c1ccc(Cl)cc1` (stereo not given), the results for the AC50 in [1] and in [13] were 12.5 µM (active) and 29.7 µM (active), respectively. Besides, the result (in [12]; with NCBI gene 100848466; in assay [7]; in assay [5]; in assay [6]; in assay [2]) was inactive. For the same molecule, in [3], the call was inactive.

`CCNP(=S)(OC)O/C(C)=C/C(=O)OC(C)C` (stereo not given): the concentration at half-maximal activity (AC50) is 11.8 µM (active) in assay [1] and 16.1 µM (active) in [13]. Further, the outcome in assay [2], in assay [3] and in assay [4] was inactive.

On to `CCCN(CC)CC1COC2(CCC(C(C)(C)C)CC2)O1` (stereo not given), for which the values for the AC50 in [12], in [13] and in assay [4] were 9.84 µM (active), 9.65 µM (active) and 32.2 µM (active), respectively. Further, the molecule was called inactive in [2] and in [3].

`CCN(CC)C(=O)C(C)Oc1cccc2ccccc12` (stereo not given): the AC50 is 0.125 µM (active) in [1], 34.2 µM (active) in assay [7] and 11.5 µM (active) in assay [8]. Further, the outcome in [2], in assay [3] and in [4] was inactive.

As for `CCC(C)n1c(=O)[nH]c(C)c(Br)c1=O` (stereo not given), the result in [7], in assay [2], in assay [3] and in assay [4] was inactive.

In the case of `Nc1c(Cl)c(F)nc(OCC(=O)O)c1Cl`, the molecule was called inactive in assay [2], in assay [3], in assay [11], in assay [14], in assay [15] and in assay [4].

With `C=CCOC(=O)C(C)(C)OC(=O)c1cc(-n2c(=O)cc(C(F)(F)F)n(C)c2=O)ccc1Cl`, the call in [2] and in assay [4] was inactive.

As to `CC(C)N1C(=O)c2ccccc2NS1(=O)=O`, the molecule was called inactive in [2], in assay [3] and in assay [16].

As for `O=C(O)c1c(Cl)ccc2cc(Cl)cnc12`, the call in assay [2], in assay [3] and in [4] was inactive.

With `Cc1cnc(C2=NC(C)(C(C)C)C(=O)N2)c(C(=O)O)c1` (stereo not given), the result in assay [2], in [3], in assay [14], in [15] and in assay [4] was inactive.

For the molecule `CC(C)Nc1nc(Cl)nc(NC(C)C)n1`, the outcome in [2], in assay [11] and in [4] was inactive.

For `CC(C)N1C(=O)N(c2ccccc2)CSC1=NC(C)(C)C`, the call in [2], in assay [3], in assay [15] and in assay [4] was inactive. Moreover, the AC50 in assay [14] is 62.9 µM (active).

Regarding `CN/C(=N\[N+](=O)[O-])NCc1cnc(Cl)s1`, the molecule was called inactive in [2], in [3] and in assay [4].
